Assay results from PubChem BioAssay (NCATS).
Records with an inconclusive call do not appear. Activity calls are given as the source filed them. Unless noted, the call rests on the fitted dose curve; in most records, active means well fitted curve in the direction sought with a large enough effect; inconclusive means small, poorly fitted or top-dose-only effect, or another doubt; inactive means no such curve, though single readings can be large; an effect the other way counts as inactive or inconclusive.

How the values were obtained:
[1] = target: Ubiquitin carboxyl-terminal hydrolase 1 (Homo sapiens) (UniProt O94782); assay: Inhibitors of USP1/UAF1: Pilot qHTS (AID 504865); further: nearly all actives have a fitted effect of over 35% in size; further: potency means the concentration at half of the fitted maximal effect
Procedure, shortened: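 USP1/UAF1 complex (1nM) preincubated with compound 15 min at room temperature, then Ub-Rho substrate (150nM final) added. Fluorescence read kinetically at 480/540 nm, 6 reads every 60 seconds. Buffer: 50mM HEPES pH 7.8, 0.5mM EDTA, 0.1 mg/ml BSA, 1mM TCEP, 0.01% Tween-20.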

[2] = S16 Schwann cell viability assay (CellTiter-Glo assay) (AID 624031);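 further: cellular ATP luminescence as a viability measure; plate controls were DMSO-treated cells for no effect and cell-free wells for full effect; nearly all actives have a fitted effect of over 70% in size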
Procedure, shortened: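 Native S16 rat Schwann cells in DMEM/10% FBS without phenol red were incubated overnight, then exposed to compounds for 24 h at 37 °C/5% CO2. Viability was read as ATP luminescence (CellTiter-Glo), normalized to no-cell wells and DMSO (0%).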

[3] = S16 Schwann cell PMP22 intronic element beta-lactamase assay (AID 624044; calls by dose curve; further: nearly all actives have a fitted effect of over 15% in size; further: potency means the concentration at half of the fitted maximal effect;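 on ratio activity, negative = inhibition: 0% = DMSO and -100% = potassium clavulanate positive control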); details: S16 rat Schwann cells, PMP22 element beta-lactamase FRET, 24 h; ratio activity, negative = inhibition: at 38.3 µM (top of the series)
Procedure, shortened: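 Beta-lactamase reporter under a PMP22 intronic regulatory element in stable S16 rat Schwann cells; 24 h compound exposure. 460 nm blue signal normalized between DMSO (0%) and potassium clavulanate, with 535 nm FRET tracking viability; curves classed by r2 and response.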

CP266 = assay: qHTS profiling for inhibitors of Plasmodium falciparum proliferation (AID 504749); further: nearly all actives have a fitted effect of over 60% in size; further: potency means the concentration at half of the fitted maximal effect;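 on activity, negative = inhibition: 0% = DMSO vehicle and full inhibition = artemisinin control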; details: P. falciparum in erythrocytes, SYBR Green DNA, 72 h; series mostly up to 28.7 µM
Procedure, shortened: (§1)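 Each compound contacts P. falciparum-infected red blood cells for 72 h at 37 C; lysis buffer (Tris, EDTA, saponin, Triton X, SYBR Green I) is added and fluorescence measured next morning; values normalized to controls.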

W2 = assay: as above; details: P. falciparum in erythrocytes, SYBR Green DNA, 72 h; series mostly up to 28.7 µM
Procedure, shortened: as §1

[4] = S16 Schwann cell PMP22 intronic element firefly luciferase assay (AID 624032); further: nearly all actives have a fitted effect of over 30% in size; further: potency means the concentration at half of the fitted maximal effect
Procedure, shortened: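 Rat S16 Schwann cells stably carrying firefly luciferase driven by a PMP22 intronic element, in 10% FBS, treated 24 h at 37 C. ONE-Glo luminescence normalized to PTC124 control and DMSO (0%); curves classed by r2, magnitude and activity.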

[5] = target: Cytochrome P450 3A4 (Homo sapiens) (UniProt P08684); assay: qHTS Assay for Inhibitors and Substrates of Cytochrome P450 3A4 (AID 884); further: on the % scale 0 is the no-effect control and ±100 the full control effect; nearly all actives have a fitted effect of over 50% in size
Procedure, shortened: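 Luminescent readout of luciferin produced by CYP3A4 (20 nM) dealkylation of Luciferin-PPXE, 25 uM (its KM). NADPH-driven reaction ran 60 min at RT after 10 min compound preincubation; data scaled to 57 uM ketoconazole as 100% inhibition.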

[6] = Confirmation and Secondary Assay for Modulators of Hemoglobin Beta Chain Splicing at IVS2 705 locus (AID 930);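 further: HeLa cells stably expressing the EGFP-705 splicing reporter; % of control where 0% means no effect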
Procedure, shortened: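 HeLa cells stably carrying EGFP interrupted by mutant beta-globin IVS2-705 intron (CMV-driven) were seeded at 500 cells/well, treated next day with compound for 2 days at 37C; corrected splicing restores EGFP, read as total peak GFP intensity per well.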

Sequence of Cytochrome P450 3A4 (Homo sapiens) (P08684 whole entry, looked up): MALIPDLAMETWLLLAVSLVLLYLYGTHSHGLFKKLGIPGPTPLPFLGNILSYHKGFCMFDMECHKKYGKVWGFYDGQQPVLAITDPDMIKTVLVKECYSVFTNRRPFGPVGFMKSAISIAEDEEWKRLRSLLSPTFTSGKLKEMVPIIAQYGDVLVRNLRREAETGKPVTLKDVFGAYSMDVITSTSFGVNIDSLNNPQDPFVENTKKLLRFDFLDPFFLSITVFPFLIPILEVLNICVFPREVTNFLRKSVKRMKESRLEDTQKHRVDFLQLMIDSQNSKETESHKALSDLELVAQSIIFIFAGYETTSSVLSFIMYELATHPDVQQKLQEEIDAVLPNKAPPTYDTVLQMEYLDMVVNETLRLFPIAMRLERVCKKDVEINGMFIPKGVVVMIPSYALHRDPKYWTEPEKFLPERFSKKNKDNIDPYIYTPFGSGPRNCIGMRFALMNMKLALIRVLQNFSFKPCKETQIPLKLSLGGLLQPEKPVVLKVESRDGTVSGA
Sequence of Ubiquitin carboxyl-terminal hydrolase 1 (Homo sapiens) (O94782 whole entry, looked up): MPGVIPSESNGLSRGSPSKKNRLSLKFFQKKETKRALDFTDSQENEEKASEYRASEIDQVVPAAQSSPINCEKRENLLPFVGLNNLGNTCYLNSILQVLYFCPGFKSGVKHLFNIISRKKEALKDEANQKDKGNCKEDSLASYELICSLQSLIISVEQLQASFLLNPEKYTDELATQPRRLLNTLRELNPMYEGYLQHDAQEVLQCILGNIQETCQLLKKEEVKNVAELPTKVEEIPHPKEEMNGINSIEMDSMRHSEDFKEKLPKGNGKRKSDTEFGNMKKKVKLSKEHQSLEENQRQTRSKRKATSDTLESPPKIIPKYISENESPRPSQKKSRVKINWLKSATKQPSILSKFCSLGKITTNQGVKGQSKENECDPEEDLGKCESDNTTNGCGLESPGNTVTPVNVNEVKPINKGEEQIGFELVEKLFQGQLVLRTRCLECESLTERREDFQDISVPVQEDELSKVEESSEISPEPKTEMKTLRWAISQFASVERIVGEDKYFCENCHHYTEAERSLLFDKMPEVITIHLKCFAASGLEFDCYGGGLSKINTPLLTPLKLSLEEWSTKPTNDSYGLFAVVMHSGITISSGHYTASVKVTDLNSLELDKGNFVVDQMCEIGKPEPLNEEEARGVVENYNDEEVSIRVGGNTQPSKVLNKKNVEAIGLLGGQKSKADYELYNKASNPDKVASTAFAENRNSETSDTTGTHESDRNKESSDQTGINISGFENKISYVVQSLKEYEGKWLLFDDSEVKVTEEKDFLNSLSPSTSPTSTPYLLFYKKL

O=C(O)CC(O)CC(O)/C=C/c1c(C2CC2)nc2ccccc2c1-c1ccc(F)cc1 (centres undefined)
inactive: Potency [1] | Potency [2] | Potency [3] | Potency (CP266) | Potency (W2)

CCCCN1CC(O)C(O)C(O)C1CO (centres undefined)
inactive: Potency [1] | Potency [2] | Potency [3] | Potency (CP266) | Potency (W2)

C/C1=C2/[N-]C(C(CC(N)=O)[C@@]2(C)CCC(=O)NCC(C)OP(=O)([O-])O[C@H]2[C@@H](O)[C@@H](n3cnc4cc(C)c(C)cc43)O[C@@H]2CO)[C@]2(C)N=C(/C(C)=C3N=C(/C=C4N=C1C(CCC(N)=O)C\4(C)C)[C@@H](CCC(N)=O)[C@]\3(C)CC(N)=O)[C@@H](CCC(N)=O)[C@]2(C)CC(N)=O.CC(=O)O.[Co] (some centres undefined)
inactive: Potency [2] | Potency (CP266)
active: Potency [1] 56.2 µM | Potency (W2) 601 nM

CC(=O)N[C@H]1[C@H](O[C@@H]2c3ccc(c(Cl)c3)Oc3cc4cc(c3O[C@@H]3O[C@H](CO)[C@@H](O)[C@H](O)C3C)Oc3ccc(cc3Cl)C[C@H]3NC(=O)[C@@H](N)c5ccc(O)c(c5)Oc5cc(O)cc(c5)[C@H](NC3=O)C(=O)N[C@H]4C(=O)N[C@H]3C(=O)N[C@@H]2C(=O)N[C@@H](C(=O)O)c2cc(O)cc(O[C@H]4O[C@H](CO)[C@@H](O)C(O)[C@@H]4O)c2-c2cc3ccc2O)O[C@H](CO)[C@@H](O)[C@@H]1O (some centres undefined)
inactive: Potency [2] | Potency [3] | Potency (CP266) | Potency (W2)

O=C1C(I)=CC(=C(c2cc(I)c(O)c(I)c2)c2ccccc2C(=O)O)C=C1I
inactive: Potency [2] | Potency [3] | Potency (CP266) | Potency (W2)

C=C[C@H]1CN2CCC1C[C@H]2[C@H](O)c1ccnc2ccc(OC)cc12 (some centres undefined)
inactive: Potency [2] | Potency [4]
active: ratio activity, negative = inhibition [3] -10.4% | Potency (CP266) 1.9 µM | Potency (W2) 338 nM

OCC1O[C@H](O[C@H]2C(O)C(O)C(O)O[C@@H]2CO)C(O)C(O)C1O (some centres undefined)
inactive: Potency [5] | Potency [6] | Potency [1] | Potency [2] | Potency [4] | Potency (CP266) | Potency (W2)

CC(=O)NC1[C@H](O)C[C@@](O)(C(=O)O)O[C@H]1[C@H](O)[C@H](O)CO (some centres undefined)
inactive: Potency [1] | Potency [2] | Potency [3] | Potency (CP266) | Potency (W2)

CC(=O)OCC(=O)[C@@]1(O)CCC2C3CCC4=CC(=O)C=CC4(C)C3C(O)C[C@]21C (some centres undefined)
inactive: Potency [5] | Potency [6] | Potency [1] | Potency [2] | Potency [4] | Potency [3] | Potency (CP266) | Potency (W2)

CC(=O)NC1[C@H]([C@H](O)[C@H](O)CO)OC(C(=O)O)=C[C@H]1N=C(N)N (some centres undefined)
inactive: Potency [1] | Potency [2] | Potency [3] | Potency (CP266) | Potency (W2)

Cc1cn([C@H]2CC(F)[C@@H](CO)O2)c(=O)[nH]c1=O (some centres undefined)
inactive: Potency [1] | Potency [2] | Potency [3] | Potency (CP266) | Potency (W2)

CC1(C(=O)O)CCC2(C)CCC3(C)C(=CC(=O)C4C5(C)CCC(O)C(C)(C)C5CCC43C)C2C1 (centres undefined)
inactive: Potency [2] | Potency [4] | Potency [3] | Potency (W2)

COC1CC2CCC(C)[C@](O)(O2)C(=O)C(=O)N2CCCCC2C(=O)OC(C(C)CC2CCC(O)C(OC)C2)CC(=O)C(C)/C=C(/C)C(O)C(OC)C(=O)C(C)CC(C)C=CC=C/C=C\1C (some centres undefined)
active: Potency (CP266) 6.75 µM | Potency (W2) 675 nM
inactive: Potency [2] | Potency [3]

OCC1OC(O)C(O)C(O)C1O (centres undefined)
inactive: Potency [1] | Potency [2] | Potency [3] | Potency (CP266)

CCCCCCCCCCCCCCCC(=O)OC[C@H](O)[C@H]1OC[C@@H](O)[C@@H]1O
inactive: Potency [1] | Potency [2] | Potency [3] | Potency (CP266) | Potency (W2)

CCCCC(=O)OCC(=O)[C@]1(O)Cc2c(O)c3c(c(O)c2[C@H](OC2CC(NC(=O)C(F)(F)F)C(O)C(C)O2)C1)C(=O)c1c(OC)cccc1C3=O (some centres undefined)
active: Potency [4] 721 nM | Potency [3] 2.51 µM | Potency (CP266) 1.69 µM | Potency (W2) 1510 nM
inactive: Potency [2]

Cc1ccccc1N1C(=O)c2cc(N)ccc2N/C1=C\F
inactive: Potency [1] | Potency (CP266)

CCCC(=O)O[C@]1(C(=O)COC(C)=O)CC[C@H]2C3C[C@H](F)C4=CC(=O)C=CC4(C)[C@@]3(F)[C@@H](O)CC21C (some centres undefined)
inactive: Potency [2] | Potency [4] | Potency (CP266)

C[C@H]1OC(OC2C(O)[C@@H](O)C(OC3C(O)[C@@H](O)C(O)O[C@@H]3CO)O[C@@H]2CO)[C@H](O)C(O)C1N[C@H]1C=C(CO)[C@@H](O)[C@H](O)C1O (some centres undefined)
inactive: Potency [1] | Potency [2] | Potency [4] | Potency [3] | Potency (CP266) | Potency (W2)

Cc1ccc(/C=C2/C(=O)C3(C)CCC2C3(C)C)cc1 (centres undefined)
inactive: Potency [1] | Potency [2] | Potency [4] | Potency (CP266)

C[S+](C)CC[C@H](N)C(=O)O
inactive: Potency [1] | Potency [2] | Potency [4] | Potency [3] | Potency (CP266) | Potency (W2)

OCC1O[C@H](Oc2ccc(O)cc2)C(O)C(O)C1O (some centres undefined)
inactive: Potency [5] | Potency [6] | Potency [1] | Potency [2] | Potency [4] | Potency (CP266) | Potency (W2)

CC1OC(OCC2OC(Oc3c(-c4ccc(OCCO)c(OCCO)c4)oc4cc(OCCO)cc(O)c4c3=O)C(O)C(O)C2O)[C@@H](O)C(O)C1O (some centres undefined)
inactive: Potency [5] | Potency [6] | Potency [1] | Potency [2] | Potency [3] | Potency (CP266) | Potency (W2)

CC1(Cn2ccnn2)[C@H](C(=O)O)N2C(=O)C[C@H]2S1(=O)=O (some centres undefined)
inactive: Potency [1] | Potency [2] | Potency [4] | Potency (CP266) | Potency (W2)

C[C@H]1[C@@H](OC(=O)CCC(=O)O)OC2OC3(C)CC[C@H]4[C@H](C)CC[C@@H]1[C@@]24OO3 (some centres undefined)
inactive: Potency [1] | Potency [3]
active: Potency [4] 2560 nM | Potency (CP266) 0.0239 µM | Potency (W2) 1.9 nM

CN[C@H](C)CCC=C(C)C
inactive: Potency [1] | Potency [2] | Potency [3]
active: Potency (CP266) 0.536 µM | Potency (W2) 47.8 nM
